The entries come from a sample that favours hits as a whole.
KDM4E inh: inhibitors of human JMJD2E histone demethylase | B2RXH2 | JMJD2E catalytic domain, FDH-coupled NADH fluorescence (FDH is formaldehyde dehydrogenase) | Potency, µM (doses to about 57.1 µM), actives largely listed as inhibitors | hit rate 1.6% among 230,000; active means well fitted inhibition curve with a large enough effect, not every such curve was filed as active; inconclusive means small, poorly fitted or top-dose-only effect, or another doubt; inactive means no such curve, though single readings can be large or run the other way; further: nearly all actives have a fitted effect of over 50% in size
Target sequence (B2RXH2 1-337 limits assumed): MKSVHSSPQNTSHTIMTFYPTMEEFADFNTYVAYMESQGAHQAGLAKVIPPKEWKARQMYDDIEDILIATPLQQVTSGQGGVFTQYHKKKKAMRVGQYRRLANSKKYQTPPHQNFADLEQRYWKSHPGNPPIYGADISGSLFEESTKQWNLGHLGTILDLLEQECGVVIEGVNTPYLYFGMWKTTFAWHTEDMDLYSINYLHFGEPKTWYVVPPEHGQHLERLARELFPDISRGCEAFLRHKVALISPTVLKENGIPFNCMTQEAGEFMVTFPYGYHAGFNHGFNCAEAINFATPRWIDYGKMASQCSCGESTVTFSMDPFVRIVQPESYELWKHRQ
APEX1 inh: blocks human APE1 abasic DNA cleavage; recombinant APE1, TAMRA/BHQ-2 abasic DNA cleavage fluorescence; Potency, µM (top dose mostly 65.8 µM), hits mostly inhibitors; hit rate 0.35% among 350,000; AID 2517; further: nearly all actives have a fitted effect of over 55% in size
Target sequence (P27695 whole entry, looked up): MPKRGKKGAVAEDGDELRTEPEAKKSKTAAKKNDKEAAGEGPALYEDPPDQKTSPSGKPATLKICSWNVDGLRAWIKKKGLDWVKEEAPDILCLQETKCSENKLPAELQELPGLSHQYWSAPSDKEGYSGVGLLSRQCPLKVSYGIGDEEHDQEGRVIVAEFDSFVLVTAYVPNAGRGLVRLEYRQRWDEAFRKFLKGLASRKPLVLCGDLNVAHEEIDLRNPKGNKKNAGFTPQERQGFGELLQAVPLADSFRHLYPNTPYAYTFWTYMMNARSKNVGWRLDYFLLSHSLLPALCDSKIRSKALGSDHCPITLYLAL
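Substrate: short duplex with […] THF abasic site, 5'-TAMRA and 3'-BHQ-2, 50 nM final. APE1 at 0.75 nM, preincubated 15 min RT with compound. Fluorescence increase from first to third read measured activity.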
RECQ1 helicase: RECQ1 (human) helicase inhibition. hit rate 0.54% among 240,000. Potency, µM (titrated, usually from 57.3 µM), usual class: inhibitors. AID 2549. RECQ1 DNA unwinding, red fluorescence kinetic read. P46063; further: nearly all actives have a fitted effect of over 30% in size
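50 nM RECQ1T1 preincubated 15 min with compound in Tris pH 8.0 buffer with MgCl2, DTT, Tween-20 and 2.5 ug/ml poly(dI-dC); started with 200 nM TAMRA/BHQ-2 forked duplex and 2 mM ATP. Unwinding read as fluorescence (525/598 nm), two reads 2 h apart.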
BLM helicase inh: Bloom syndrome helicase (human) inhibition; P54132; AID 2528; Potency, µM (titrated, usually from 56.1 µM), usual class: inhibitors; hit rate 0.2% among 350,000; recombinant BLM DNA unwinding, fluorescence dequenching; further: nearly all actives have a fitted effect of over 35% in size
PKM2 act: activators of human pyruvate kinase M2. P14618. purified PKM2, Kinase-Glo ATP luminescence, activation; response scale: 0% is enzyme alone, no compound. Potency, µM (top dose mostly 57.5 µM), usual class: activators. hit rate 0.34% among 260,000. AID 1631; further: nearly all actives have a fitted effect of over 55% in size
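hPK-M2, >95% pure; 0.1 mM ADP / 0.5 mM PEP final; imidazole pH7.2 buffer w/ 7 mM MgCl2, 50 mM KCl; 1 h RT; Kinase-Glo lum. Intermediate enzyme activity for dual inhibitor/activator qHTS.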
Of the large screens only hits and unclear results are named; the others gave an inactive call; ! = a repeat was not active. Unless noted, the call rests on the fitted dose curve; in most records, active means well fitted curve in the direction sought with a large enough effect; inconclusive means small, poorly fitted or top-dose-only effect, or another doubt; inactive means no such curve, though single readings can be large; an effect the other way counts as inactive or inconclusive.

CC1(C)CCC(C)(C)c2cc(C(=O)Nc3ccc(C(=O)O)cc3)ccc21	none (no result: PKM2 act)
Cc1nc(SCc2cccc(F)c2)[nH]c(=O)c1C#N	KDM4E inh 28.2µM
Cc1ccc(C(=O)NC2(O)C(=O)c3ccccc3C2=O)cc1C	KDM4E inh 14.1µM, APEX1 inh inconclusive
O=C(CN1C(=O)C2CCCN2c2ncc(Cl)cc21)NCc1ccc2c(c1)OCO2 (stereo not drawn)	KDM4E inh 14µM
CC1=NN(c2nc(-c3ccc(Cl)cc3)cs2)C(=O)C1	KDM4E inh 25µM, BLM helicase inh inconclusive
COc1ccccc1N1CCN(C(=O)CSc2nc(C)c(Cc3ccccc3)c(=O)[nH]2)CC1	PKM2 act 13µM
C(=C\c1ccco1)/C=N/n1cnnc1	KDM4E inh 14.1µM, APEX1 inh inconclusive
Cc1ccc(C)c(Nc2cc(C(=O)NC3CCCCC3)c3ccccc3n2)c1	none (no result: KDM4E inh, APEX1 inh, RECQ1 helicase, PKM2 act)
Cc1ccc(-c2nn(-c3cccc(F)c3)cc2CN(Cc2nccn2C)C(C)C)o1	KDM4E inh inconclusive, PKM2 act inconclusive
Cc1cc(C)c(S(=O)(=O)N2CCN(C(=O)CCn3nc(C)c(C)c3C)CC2)c(C)c1	PKM2 act 14.1µM (no result: KDM4E inh, RECQ1 helicase)
COC(=O)CCCC1=CC2=C(c3ccccc3)C(=O)C(C)(OC(=O)C3CCCC3)C(=O)C2=CN1CCN1CCOCC1 (stereo not drawn)	KDM4E inh 3.16µM!
CC1=C(C(=O)O)N2C(=O)[C@@H](NC(=O)C(N)C3=CCC=CC3)[C@H]2SC1 (stereo partly drawn)	KDM4E inh 22µM (no result: BLM helicase inh, PKM2 act)
O=C(CCN1CCN(c2ccccc2)CC1)N/N=C/c1ccc(O)c(O)c1O	BLM helicase inh 11µM, PKM2 act inconclusive
Cc1cc(C)c(-c2cc([C@H](C)O/N=C\[C@@H](C)[C@H](OCc3ccccc3)C(C)C)on2)c(C)c1	none (no result: KDM4E inh, PKM2 act)
COc1ccc(N2C=C3C(=O)C(C)(OC(=O)CCc4ccccc4)C(=O)C=C3C=C2c2ccc(C#N)cc2)cc1 (stereo not drawn)	KDM4E inh 20µM!
O=C(NCc1ccccc1)c1ccc2nc(-c3ccco3)c(-c3ccco3)nc2c1	KDM4E inh inconclusive, RECQ1 helicase inconclusive, BLM helicase inh 14.1µM
Cc1ccccc1-n1c(-c2ccncc2)n[nH]c1=S	none
CC1(OC(=O)CCc2ccccc2)C(=O)C=C2C=C(c3ccc(C#N)cc3)N(C(CO)CO)C=C2C1=O (stereo not drawn)	KDM4E inh 3.5µM
CC1(C)Cc2[nH]c(=S)c(C#N)cc2CO1	KDM4E inh 12.6µM
O=C(C1CCC(Cn2c(=O)c3sccc3n(Cc3cccc(F)c3)c2=O)CC1)N1CCCCC1 (stereo not drawn)	none (no result: KDM4E inh, APEX1 inh, RECQ1 helicase, PKM2 act)
O=c1nc2ccccc2c2n1CC(CN1CCN(c3ccccc3)CC1)N2 (stereo not drawn)	none (no result: KDM4E inh, BLM helicase inh, PKM2 act)
Cc1cc(O)c2c(c1O)C(=O)c1c(O)cc(C)c(O)c1C2=O	KDM4E inh inconclusive, APEX1 inh inconclusive (no result: PKM2 act)
CCc1ccc(NC(=O)c2ccc3c(=O)n4nc(Nc5ccccc5C)sc4nc3c2)cc1	none (no result: KDM4E inh, APEX1 inh, RECQ1 helicase, PKM2 act)
COc1ccc2nc3cc(Cl)ccc3c(Nc3cc(C(C)C)c(O)cc3C)c2c1	KDM4E inh inconclusive
N#CC1=C(S)N(c2ccccc2)C(c2ccc(-c3cc(Cl)ccc3Cl)o2)NC1=O (stereo not drawn)	none
CC(C)C[C@H](N)C(=O)N[C@H](C(=O)N[C@@H](CCCN=C(N)N)C(=O)N[C@H](CS)C(=O)NCC(=O)N[C@@H](CCCCN)C(=O)N[C@@H](Cc1cnc[nH]1)C(=O)N[C@@H](CO)C(=O)N[C@@H](CCCN=C(N)N)C(=O)O)C(C)C	none (no result: KDM4E inh, PKM2 act)
CC(=O)/C(N=Nc1ccc(C(=O)O)cc1[N+](=O)[O-])=C(\C)O	APEX1 inh 10µM
Cc1cccc(-n2c(O)c(C=Nc3ccccc3O)c3ccccc3c2=O)n1	APEX1 inh inconclusive, BLM helicase inh 16µM
CC#CC(=O)Nc1cc2c(Nc3ccc(F)c(Cl)c3)ncnc2cn1	APEX1 inh inconclusive (no result: KDM4E inh, PKM2 act)
O=S(=O)(Nc1cc2nc3ccccc3nc2n1Cc1ccccc1)c1ccc(Cl)cc1	KDM4E inh inconclusive, BLM helicase inh 5µM
CCc1ccc(C(=O)c2cn(CC(=O)Nc3ccc4c(c3)OCO4)c3ccc(OC)cc3c2=O)cc1	BLM helicase inh 14µM (no result: KDM4E inh, APEX1 inh, RECQ1 helicase, PKM2 act)
O=C(CCN1CCOCC1)N/N=C/c1cc(Br)cc(Br)c1O	KDM4E inh 28µM
CCOC(=O)c1c(-c2ccc(C)o2)csc1NC(=O)CSc1nnc(C)s1	PKM2 act 12.6µM
CCC(Cn1nnc2ccccc2c1=O)NC(=O)Nc1cc(Cl)ccc1OC (stereo not drawn)	none (no result: KDM4E inh, APEX1 inh, RECQ1 helicase, PKM2 act)
CCCCc1nc2c(c3c1C[C@H](C)OC3)CN(C(=O)NCc1ccco1)CC2	none
O=C(O)c1cc(O)c2c(c1)[C@@H]([C@H]1c3cc(C(=O)O)cc(O)c3C(=O)c3c(O[C@@H]4O[C@H](CO)[C@@H](O)[C@H](O)[C@H]4O)cccc31)c1cccc(O[C@@H]3O[C@H](CO)[C@@H](O)[C@H](O)[C@H]3O)c1C2=O	APEX1 inh 0.067µM (no result: KDM4E inh, RECQ1 helicase, BLM helicase inh, PKM2 act)
O=c1c2ccccc2sn1-c1cc(S(=O)(=O)N2CCOCC2)ccc1N1CCOCC1	KDM4E inh 8.9µM
